Measured values taken from the supplement of paper PMC4709259.
Structures can show the parent of a compound that is named as a salt. ± gives the standard deviation.

Key:
[1] = tested on: Jurkat; test: mean cell size (FSC-A) relative to DMSO control (fraction of control); higher = larger cells; details: 48 h
How it was run: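 Jurkat cells at 600 cells/µl were incubated for 1 h and then treated for 48h with the Enzo Screen-Well FDA Approved Drug Library v2.0 at 25µM, with DMSO at 0.9% (v/v) final. Compounds that reduced counts below 20% of controls were retested in 10-fold dilutions down to 25nM. Cell count and mean cell size, taken as forward scatter area, were measured by flow cytometry relative to solvent-only controls. Each plate carried 6-12 controls, and values are means of 3 biological replicates.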

[2] = tested on: Jurkat; test: cell count relative to DMSO control (fraction of control); higher = more cells (less growth inhibition); details: 48 h

Row | Compound | mean cell size [1] | cell count [2]
1 | O=C1c2c(O)ccc(O)c2C(=O)c2c(NCCNCCO)ccc(NCCNCCO)c21 [Mitoxantrone·HCl] (concentration: 25 nM) | 1.43 ± 0.11 | 0.2 ± 0.063
2 | CC(=O)O[C@]1(C(C)=O)CC[C@H]2[C@@H]3C=C(C)C4=CC(=O)CC[C@]4(C)[C@H]3CC[C@@]21C [Megestrol Acetate] (concentration: 25 µM) | 0.9825 ± 0.0053 | 0.704 ± 0.059
3 | CN(C)CCc1c[nH]c2ccc(Cn3cncn3)cc12 [Rizatriptan Benzoate] (concentration: 25 µM) | 1.02 ± 0.039 | 0.844 ± 0.01
4 | CN1CC(=O)N2[C@H](c3ccc4c(c3)OCO4)c3[nH]c4ccccc4c3C[C@@H]2C1=O [Tadalafil] (concentration: 25 µM) | 0.922 ± 0.05 | 0.413 ± 0.12
5 | Cc1cccc(Nc2ccccc2C(=O)O)c1C [Mefenamic Acid] (concentration: 25 µM) | 0.938 ± 0.025 | 0.655 ± 0.14
6 | NC(=O)c1cnccn1 [Pyrazinamide] (concentration: 25 µM) | 1 ± 0.031 | 0.808 ± 0.066
7 | C[C@H](N)[C@H](O)c1cccc(O)c1 [Metaraminol Bitartrate] (concentration: 25 µM) | 1.04 ± 0.058 | 0.774 ± 0.12
8 | CC(C)(O/N=C(\C(=O)N[C@@H]1C(=O)N2C(C(=O)[O-])=C(C[n+]3ccccc3)CS[C@H]12)c1csc(N)n1)C(=O)O [Ceftazidime] (concentration: 25 µM) | 0.958 ± 0.011 | 0.884 ± 0.095
9 | C[C@]12C=CC(=O)C=C1CC[C@@H]1[C@@H]2C(=O)C[C@@]2(C)[C@H]1CC[C@]2(O)C(=O)CO [Prednisone] (concentration: 25 µM) | 1 ± 0.042 | 0.689 ± 0.13
